Source: PubChem BioAssay (NCI)
Compounds without any hit were thinned out: in the full panel of roughly 83,000, 20% have a hit.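 Cell lines were cultured in 96-well plates, exposed to a single compound concentration, and assessed for percent growth 48 hours later.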 A number with no mark means an inactive call. Activity calls are given as the source filed them. The calls were made as follows: active = growth percent below 10; inactive = the rest.

Legend:
Assay in all cases: NCI-60 one-dose screen, 48 h (100 = growth as untreated, 0 = no growth, -100 = all killed)
Conditions in all cases: 10 µM unless noted
NCI-H23 lung = system: NCI-H23 lung
NCI-H226 lung = system: NCI-H226 lung
NCI-H322M lung = system: NCI-H322M lung
HOP-62 NSCLC = system: HOP-62 NSCLC
NCI-H460 lung = system: NCI-H460 lung
HOP-92 NSCLC = system: HOP-92 NSCLC
NCI-H522 lung = system: NCI-H522 lung
A549/ATCC NSCLC = system: A549/ATCC NSCLC
786-0 renal = system: 786-0 renal
COLO 205 colon = system: COLO 205 colon

Compound	growth (NCI-H23 lung)	growth (NCI-H226 lung)	growth (NCI-H322M lung)	growth (HOP-62 NSCLC)	growth (NCI-H460 lung)	growth (HOP-92 NSCLC)	growth (NCI-H522 lung)	growth (A549/ATCC NSCLC)	growth (786-0 renal)	growth (COLO 205 colon)
COc1ccc(/C=C2\COc3ccc(O)cc3C2=O)cc1	109%	104%	100%	103%	104%	110%	37.7%	97.8%	92.2%	110%
N#Cc1c(-c2ccccc2)nc(SCc2nnc(-c3ccc(Cl)cc3)o2)[nH]c1=O	105%	97.2%	104%	63.7%	105%	78.8%	71.2%	78.2%	89.2%	89.3%
CCN(CC)CCCN1C(=O)c2c(c(C)c3c(oc4ccc(OC)cc43)c2C)C1=O	104%	32.4%	102%	93.9%	108%	86.7%	93.9%	101%	40.2%	92.2%
COc1ccc(C(=O)Cn2c(C(=O)c3ccc(Cl)cc3)nc3ccccc32)cc1	78.3%	87.4%	89.7%	81.8%	86.9%	59.3%	14.8%	68.1%	64.6%	111%
[2H]C([2H])([2H])Oc1ccc(F)cc1/C=C/C(=O)/C=C(O)/C=C/c1cc(F)ccc1OC([2H])([2H])[2H]	88.9%	105%	107%	91.9%	88.6%	99.3%	74.4%	93.7%	99.7%	116%
CC/C=C\C[C@H](O)C/C=C1/C(=O)C=C[C@@H]1C/C=C\CCCC(=O)O	79.9%	83.1%	85.6%	96.9%	64.8%	75.2%	-10.7% (active)	75.9%	68.5%	65.4%
COc1ccc(/C=C2\CN(C(=O)C(Cl)Cl)C/C(=C\c3ccc(OC)cc3)C2=O)cc1	-36.9% (active)	61.3%	4.8% (active)	40.5%	-34.5% (active)	-3.88% (active)	14.9%	4.79% (active)	-48.4% (active)	-34.2% (active)
Cc1ccc(/C=C(\C#N)n2nnc3cc(F)c(F)cc32)cc1	27.1%	47.6%	4.87% (active)	23.1%	22%	-5.1% (active)	1.39% (active)	10.1%	-26.8% (active)	-27.9% (active)
CN1CCN(Cc2ccc(NC(=O)c3cncc(C#Cc4cnc(N)c5ccc(F)cc45)c3)cc2C(F)(F)F)CC1	30.1%	28.2%	23.5%	7.94% (active)	-15.9% (active)	-6.92% (active)	-81.1% (active)	24.4%	-76.8% (active)	-25.7% (active)
C#CCn1cnc2cnc(Nc3cccc(NC(=O)C=C)c3)nc21	95.6% [6.25 µM]	78.8% [6.25 µM]	96.1% [6.25 µM]	78.6% [6.25 µM]	90.6% [6.25 µM]	32.6% [6.25 µM]	71.4% [6.25 µM]	85.3% [6.25 µM]	56.8% [6.25 µM]	82.2% [6.25 µM]
CSc1nn2c(-c3ccc4ccccc4c3)ccnc2c1C#N	33.1%	24.9%	56.2%	18.6%	-29.6% (active)	33.8%	-23.4% (active)	5.43% (active)	22.2%	17%
C=C1C(=O)O[C@H]2[C@H]1CC/C(COC(=O)/C=C/C(=O)OC/C1=C/CC[C@@]3(C)O[C@H]3[C@H]3OC(=O)C(=C)[C@@H]3CC1)=C\CC[C@@]1(C)O[C@@H]21	94.1%	80.6%	101%	96.6%	100%	19%	-32% (active)	88.6%	5.31% (active)	11.3%
CCN1C(=O)N(CC)C2C1N=C(SCc1ccc(Cl)cc1)N2/N=C/C=C/c1ccccc1OC (stereo not given)	78.2%	75%	97.1%	70%	85.6%	50.6%	34.1%	53.7%	86.2%	59.7%
